TDP1 cell CPT: DT40-hTDP1 cell growth loss with CPT; Potency, µM (series often up to 46.2 µM), hits mostly inhibitors; chicken DT40 Tdp1-/-;hTDP1 cells + 20 nM CPT, ATP luminescence, 48 h; 420,000 compounds, 12% hits; also: nearly all actives have a fitted effect of over 55% in size
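Chicken DT40 Tdp1-/- cells complemented with human TDP1, 400 cells/well, exposed to compounds plus 20 nM camptothecin for at least 48 h at 37 C; viability read as ATP content by CellTiter-Glo luminescence.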
HT1080 IDH1KD tx: toxicity to HT-1080 IDH1 knockdown cells (counter line); HT-1080 IDH1 knockdown viability, ATP luminescence, 48 h; Potency, µM (highest dose often 46.1 µM), actives largely listed as cytotoxic; 360,000 compounds, 2% hits
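In this qHTS, HT-1080 cells depleted of IDH1 are exposed for 48 h at 37 °C to compound titrations. Toxicity is scored from CellTiter-Glo luminescence, with DMSO as full viability and medium alone as none.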
HT1080NT lethal: kills 2HG-producing HT-1080-NT fibrosarcoma cells | HT-1080-NT fibrosarcoma viability, CellTiter-Glo ATP luminescence, 48 h | 360,000 compounds, 1.6% hits | Potency, µM (highest dose often 46.1 µM), actives largely listed as cytotoxic | AID 686970;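 also: NT is the 2HG producing partner of a matched IDH1 knockdown line; nearly all actives have a fitted effect of over 55% in size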
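Compounds were tested in concentration-response format on HT-1080-NT cells for 48 hours at 37 degrees C. Cell viability came from CellTiter-Glo luminescence; curves were classified by r2, response magnitude and activity.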
TDP1 cell noCPT: qHTS for Inhibitors of human tyrosyl-DNA phosphodiesterase 1 (TDP1): qHTS in cells in absence of CPT. DT40 Tdp1-/- hTDP1 cells, no CPT, ATP luminescence, 48 h. 420,000 compounds, 15% hits. Potency, µM (doses to about 46.2 µM), actives largely listed as inhibitors; also: nearly all actives have a fitted effect of over 55% in size
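Chicken DT40 Tdp1-/- cells stably complemented with human TDP1 were seeded at 400 cells/well with DMSO in place of 20 nM camptothecin. After compound pinning, cells grew at least 48 hr at 37 °C; viability read by CellTiter-Glo luminescence.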
IL1B secr inh: blocks inflammasome-driven IL-1 beta release | 360,000 compounds, 4.7% hits | activity change, % at 57.5 µM | THP-1 LPS/ATP IL-1B secretion, AlphaLISA, 16 h; hits give low values; in the data active = activity change below about -50%; inconclusive = mostly about -30% to -49%
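Secreted IL-1B measured by AlphaLISA bead assay after 16 h compound exposure of THP-1 cells; compounds (final up to 57.5 uM) added 1 h before LPS (250 ng/mL) and ATP (1.25 mM) stimulation; lower signal means less secretion.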
A number is an active result; n = inactive; u = inconclusive; x = no result shown; [ ] = another dose, or the depositor's remark. The list is not random: actives were taken first. Their share in the collection is about 19%. Unless noted, calls follow the shape of the dose curve; as a rule, active = well fitted curve in the direction sought with a large enough effect; inconclusive = small, poorly fitted or top-dose-only effect, or another doubt; inactive = no such curve, though single readings can be large; an effect the other way counts as inactive or inconclusive.

SMILES | TDP1 cell CPT | HT1080 IDH1KD tx | HT1080NT lethal | TDP1 cell noCPT | IL1B secr inh
Cc1cc(C(=O)N2CCN(c3ccc([N+](=O)[O-])cc3)CC2)no1 | u | n | n | u | n
CCOC(=O)c1cnc2ccc(C(=O)OC)cc2c1Nc1ccc(N2CCOCC2)cc1 | 10.3µM | x | x | 11.6µM | x
Cc1c(C(=O)NCCSCc2ccc(F)cc2)cnn1-c1ccc(Cl)cc1 | n | n | n | u | x
O=C(NCc1ccccc1Br)c1cnc2sc(N3CCCCCC3)nn2c1=O | 23µM | x | x | 4.1µM | x
CC(CNC(=O)c1ccc2nc(CCc3ccccc3)oc2c1)c1ccccc1 (stereo unspecified) | n | x | x | u | x
COCCNc1ncnc2c1cnn2Cc1ccccc1Cl | u | n | n | 18µM | n
CC(Nc1nc(=S)nc(Nc2ccc(F)cc2)[nH]1)c1ccccc1 (stereo unspecified) | 21µM | n | n | u | n
COc1ccc(Cc2nc3ccc(C(=O)N4CCCCC4CCO)cc3o2)cc1 (stereo unspecified) | u | n | n | u | n
CCc1nc2ccc(C(=O)NCc3ccc4c(c3)OCO4)cn2c1N(CC)CCOC | u | n | n | u | n
COc1ccc(C(=O)NC(=S)Nc2cccc(S(=O)(=O)N3CCOCC3)c2)cc1 | 5.8µM | 13µM | 15µM | 7.3µM | n
S=c1[nH]c2ccc3ccccc3c2[nH]1 | n | n | n | n | n
COc1cccc(CNn2c(-c3cccc(C)c3)nc3ccccc3c2=O)c1 | u | n[9.24 µM] | u | 18.4µM | -70.7
CCn1c(C)nc2cc(C(=O)NN=Cc3ccc([N+](=O)[O-])cc3)ccc21 | n | n | n | n | n
O=C(O)CCC/C=C\C[C@@H]1C(/C=C/[C@@H](O)COc2cccc(C(F)(F)F)c2)[C@@H](O)C[C@@H]1O (stereo partly specified) | n[4.12 µM] | x | x | n[4.12 µM] | x
CC(Nc1nc(-c2ccc(Cl)cc2)cs1)c1nc2cc(Cl)c(N3CCCCC3)cc2n1CCOCCO (stereo unspecified) | 16.4µM | u | u | 14.6µM | n
CCC1(CC)NC(=O)N(CC(=O)OCC(=O)Nc2ccc(OC(F)(F)F)cc2)C1=O | n | n | n[9.24 µM] | n | n
O=C(N/N=C/c1ccc([N+](=O)[O-])o1)C1CCCC1 | u | u | n | u | n
COc1ccc(CCNC(=O)c2ccccc2C(=O)NCCc2ccc(OC)c(OC)c2)cc1OC | n | n | u | n | n
CCCCC1CC(C)(C(=O)CSc2nc3ccccc3s2)OC1=O (stereo unspecified) | n | n | n | 0.65µM | n
CCOC(=O)c1sc(NC(=O)c2c(-c3ccccc3)c(-c3ccccc3)nn(C)c2=O)nc1C | u | x | x | 16µM | x
CN(N=O)c1ccc(C=C2C=Cc3ccccc32)cc1 | n | n | n | u | n
O/C(=C\Sc1nnc(Cc2ccccc2)o1)c1ccc(F)cc1 | n | n | n | n | n
CCOc1ccc(NC(=O)Nc2cccc(C(=O)O)c2)cc1 | n | u | u | u | n
CCCc1nc(SCC(=O)Nc2ccc(N3CCOCC3)cc2)c2ccccc2n1 | u | n | n | 5.2µM | n
Clc1ccc(/C=C/c2ccnc3ccccc23)cc1 | 10µM | x | x | 8.9µM | x
SMILES | TDP1 cell CPT | HT1080 IDH1KD tx | HT1080NT lethal | TDP1 cell noCPT | IL1B secr inh
CCCCC(=O)Nc1cc2nn(-c3ccc(OCC)cc3)nc2cc1C | n | x | x | n | x
COc1ccc(CC2(CO)CCN(S(=O)(=O)c3cccc4cccnc34)CC2)cc1 | n | n | n | n | n
COCCNC(=O)CCn1c(=O)c2cc(OC)c(OC)cc2n(CC(=O)Nc2ccccc2C)c1=O | n | x | x | n | x
CC(=O)c1ccc(NC(=O)CCc2nc3sc4c(c3c(=O)[nH]2)CCCC4)cc1 | u | n | n | u | n
CC1CCCN(C(=O)CCNS(=O)(=O)c2ccc(Br)cc2)C1 (stereo unspecified) | n | n | n | n | n
Fc1cccc(CCN2CCNC[C@H]2Cc2cccc3ccccc23)c1 | u | n | n | u | -60
CC(NC(=O)/C=C/c1ccccc1)c1ccccc1 (stereo unspecified) | u | n | n | u | n
CCOc1ccc(NS(=O)(=O)c2cccs2)cc1S(=O)(=O)N1CCCC1 | n | n | n | n | n
CCCCN(CCCC)C(=O)CSc1nnc(-c2cc(OC)c(OC)c(OC)c2)o1 | 18µM | n | n | 14µM | -54
CCc1nnc(NC(=O)C2CCC(CNc3c(N4CCC(C)CC4)c(=O)c3=O)CC2)s1 (stereo unspecified) | n | n | n | n | n
O=C1CCCCC1C(Nc1ccc(Br)cc1)c1ccccc1 (stereo unspecified) | n | u | n | n | -71.8
CCn1c(CCC(=O)Nc2nc3c(s2)CCCC3)nc2cc(S(=O)(=O)N(C)C)ccc21 | n | n | n | n | n
COc1ccccc1CN1CC[C@@]2(CCCN(C(=O)c3ccncc3)C2)C1 | n | x | x | n | x
CCCSC1=N/C(=C\c2ccc([N+](=O)[O-])o2)C(=O)S1 | 21µM | n | n | u | n
CC12CCC(c3c(C(=O)Nc4nccs4)nn(-c4ccccc4)c31)C2(C)C (stereo unspecified) | 16.4µM | 14.1µM | u | 18.4µM | n
CCOc1ccc(-c2nnc(SCC(=O)Nc3cc(C)on3)o2)cc1 | 8.2µM | n | n | u | n
CNS(=O)(=O)c1cn(CC(=O)N2CCN(c3ccc(Cl)cc3)CC2)cc1S(=O)(=O)NC | 15µM | x | x | 13µM | x
CCc1ccccc1NC(=O)C1CCN(S(=O)(=O)c2ccc(N3CCCC3=O)cc2)CC1 | n | n | n | n | n
COc1ncnc2c1ncn2CCCN(C)CCc1ccccn1 | n | n | n | n | n
O=C(NC1CCCCC1)C(c1ccccc1)N(Cc1ccc2c(c1)OCO2)C(=O)c1cnsn1 (stereo unspecified) | 21µM | n | n | u | -61
N#CC1=C(N)CCC1 | n | x | x | n | x
O=C(NNC(=O)c1ccc([N+](=O)[O-])o1)c1ccccc1 | u | u | u | u | n
CCCCNC(=O)c1nc(C2CCN(S(=O)(=O)c3ccc(Cl)cc3)CC2)oc1-c1ccccc1 | 7.31µM | n | n | 7.31µM | n
COc1cc(C(=O)Nc2scc(-c3ccccc3)c2C(=O)O)cc(OC)c1OC | u | n | n | 13µM | n
CCOc1ccc(N(Cc2cc3cc(OC)ccc3[nH]c2=O)C(=O)C2CCCO2)cc1 (stereo unspecified) | u | n | n | 18µM | n
Cc1ccccc1CNC(=O)Cn1ccc2cc(S(=O)(=O)N3CCCCCC3)ccc21 | u | n | n | u | n

Source: PubChem BioAssay (National Center for Advancing Translational Sciences (NCATS))
